We go through 14 compounds from PubChem BioAssay (NCI).

The structures appear in SMILES notation. This is part of a sample that, as a whole, favours compounds with a hit. Of some 83,000 tested, about 20% had one in any assay.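 Assay: single dose, 48 h. Readout: percent growth (0 = no net growth; negative = cell death). Active: <10.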 Values without a mark were called inactive. Active and inactive are the calls of the source.

Holding throughout (assay): NCI-60 one-dose screen, 48 h (100 = growth as untreated, 0 = no growth, -100 = all killed)
Holding throughout (details): 10 µM unless noted

Assay [1] has as its system SR leukemia.
Assay [2] has as its system OVCAR-5 ovarian.
The test system of assay [3] is OVCAR-4 ovarian.
Assay [4] relates to SK-OV-3 ovarian.
Assay [5] relates to IGROV1 ovarian.
The test system of assay [6] is OVCAR-3 ovarian.
In assay [7] the test system is HS 578T breast.
Assay [8] deals with NCI/ADR-RES ovarian.
Assay [9] deals with RPMI-8226 leukemia.
For assay [10], the system named is OVCAR-8 ovarian.

As for `Cc1ccc(C(=O)/C(=C/c2ccc([N+](=O)[O-])cc2)SCc2ccc(Cl)cc2)cc1`, the growth was 11.4% in [1]; 85.1% in assay [2]; 58.8% in [3]; 101% in assay [4]; 74.7% in assay [5]; 47.6% in assay [6]. Moreover, the growth in assay [7] is 88.2%; in assay [8], 72%.
Regarding `O=C1Nc2ccccc2/C1=C\c1c(-c2ccccc2)nc2ccccn12`, the growth in assay [9] is 66%; in assay [10], 68.9%; in assay [2] it was 68.2%; in assay [3], 78.8%; in assay [4], 30.5%; in assay [5], 46.3%. The growth was 11.9% in [6], 69.5% in assay [7] and -11.1% (active) in [8].
Take `COc1ccc(C(=O)NNc2nc(Cl)nc(N3CCN(C(c4ccccc4)c4ccccc4)CC3)n2)cc1`: the growth in assay [9] was 84.2%; in [10], 34.1%; in assay [2], 96.9%; in [3] it was 20.5%; in assay [4] it was 101%; in assay [5], -59.7% (active). The growth in assay [6] was -71.5% (active); in [7], 67.1%; in [8] it was 50%.
Regarding `CCCCC/C=C/C(C)=C/C1CC(C)C/C=C/CCC(O)C(OC(N)=O)CCC(C)CC(O)C(C)C(=O)O1` (stereo not given), the growth is 56.3% in assay [9]; 98.5% in [10]; 102% in [2]; 107% in assay [3]; 111% in assay [4]; 87.3% in assay [5]. Further, the growth was 129% in assay [6], 94% in assay [7] and 96% in assay [8].
With `Cc1nc2sccn2c1-c1cn2ccsc2n1`, the growth in [9] was 65%; in assay [10], 96%; in assay [2], 87.7%; in [3], 70.8%; in assay [4] it was 94.9%; in assay [5] it was 14.3%. Moreover, the growth in [6] is 85.8%; in assay [7] it was 87%; in assay [8], 98%.
As for `Cn1cc(-c2nc(-c3c[nH]c4c(Cl)nccc34)cs2)c2cc(F)ccc21`, the growth in assay [9] is 90.1%; in assay [10], 89.6%; in [2] it was 119%; in assay [3] it was 88%; in assay [4] it was 100%; in assay [5] it was 117%. For the same compound, the growth in [6] was 114%; in assay [7], 113%; in assay [8] it was 111%.
For `COc1cc(NCCCCCNC(C)(C)C)c2ncccc2c1`, the growth was 7.94% (active) in [9]; 102% in assay [10]; 110% in assay [2]; 22.6% in assay [3]; 97% in [4]; 37.2% in [5]. The growth is 81.2% in assay [6], 88.3% in [7] and 85.4% in assay [8].
As to `CCCCCCCC(=O)OCC/C=C/C1OC1C1OC(=O)/C=C\C=C\C(=O)N(C(C)=O)C(=O)/C=C(/C)CCC2OC2C1OC(=O)NC(C)=O` (stereo not given), the growth is 45.2% in [9]; 85.1% in [10]; 79.5% in [2]; 97.2% in [3]; 96% in [4]; 62.7% in assay [5]. In addition, the growth in [6] is 61.2%; in assay [7] it was 87.5%; in assay [8], 78.1%.
With `Cc1c(C)c([N+](=O)[O-])c(C)c([N+](=O)[O-])c1C`, the growth in assay [9] was 102%; in [10], 104%; in assay [2], 104%; in [3], 99.5%; in assay [4], 114%; in assay [5] it was 104%. In addition, the growth in assay [6] was 109%; in assay [7] it was 102%; in assay [8], 108%.
In the case of `N#CC1C(C#N)C2c3ccccc3C=CN2C1C(=O)c1ccc(Br)cc1` (stereo not given), the growth in assay [9] is 110%; in [10], 94.9%; in assay [2] it was 98%; in [3] it was 54.3%; in assay [4], 108%; in [5], 102%. Besides, the growth in assay [6] was 109%; in [7], 103%; in assay [8] it was 94.7%.
For `Cc1cc(Cl)nc(N(CCNc2ccnc3cc(Cl)ccc23)Cc2ccccn2)n1`, the growth in [9] is 26.6%; in assay [10], 39.3%; in assay [2], 74.3%; in [3], 35%; in assay [4], 82.9%; in [5], 57.5%. Further, the growth in assay [6] was 3.13% (active); in [7] it was 87.3%; in assay [8], 47.5%.
In the case of `Nc1nc(Nc2ccccc2SSc2ccccc2Nc2nc(N)nc(-c3ccc(C(F)(F)F)cc3)n2)nc(-c2ccc(C(F)(F)F)cc2)n1`, the growth in assay [9] was 43.6%; in assay [10], 56%; in [2] it was 104%; in assay [3] it was 82%; in [4] it was 104%; in assay [5] it was 69.7%. Further, the results for the growth in assay [6], in assay [7] and in assay [8] were 80.5%, 78.7% and 56.4%, respectively.
As for `CNC(=O)c1cc(Cn2nc(C)c(NC(=O)Nc3ccc(Cl)c(C(F)(F)F)c3)c2C)ccn1`, the growth in [9] is 94.9%; in assay [10] it was 97%; in [2], 99.7%; in [3] it was 87.1%; in assay [4], 95.2%; in assay [5] it was 109%. Moreover, the growth in [6] is 109%; in assay [7] it was 97.1%; in assay [8] it was 98.8%.
As for `C=C(C)[C@@H]1CC[C@]2(C(=O)N[C@@H](Cc3ccccc3)C(=O)OC)CC[C@]3(C)[C@H](CC[C@@H]4[C@@]5(C)CCC(=O)C(C)(C)[C@@H]5CC[C@]43C)[C@@H]12`, the growth in assay [9] is 85.2%; in assay [10], 100%; in assay [2], 97.9%; in assay [3], 73.5%; in assay [4] it was 98.8%; in assay [5] it was 88.7%. Also, the growth in assay [6] is 72.7%; in assay [7], 96.4%; in assay [8], 99.1%.
